Only some compounds are listed: those with a hit (about 1.8% of all), similar ones and a draw of the others.
MsrA inh: inhibitors of bovine MsrA. AID 651718. hit rate 0.75% among 360,000. inhibition, % at 15.5 µM. purified bovine MsrA, absorbance read-out; in the data active means inhibition above about 4.5%;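 further: 0% = vehicle wells with enzyme and 100% = reference inhibitor wells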
HTR2A ag: agonists of mouse serotonin 5-HT2A receptor (HTR2A) | P35363 | CHO-K1 mHTR2A beta-arrestin complementation, luminescence; percent of 30 µM serotonin response | activation, % at 7.6 µM | hit rate 0.66% among 360,000 | AID 624169;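 active means activation above a run cutoff, the mean activation of all tested compounds plus 3 SD, cut at about 14% in these data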;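 further: 0% = plate median of compound wells and 100% = 30 µM serotonin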
Target sequence (P35363 whole entry, looked up): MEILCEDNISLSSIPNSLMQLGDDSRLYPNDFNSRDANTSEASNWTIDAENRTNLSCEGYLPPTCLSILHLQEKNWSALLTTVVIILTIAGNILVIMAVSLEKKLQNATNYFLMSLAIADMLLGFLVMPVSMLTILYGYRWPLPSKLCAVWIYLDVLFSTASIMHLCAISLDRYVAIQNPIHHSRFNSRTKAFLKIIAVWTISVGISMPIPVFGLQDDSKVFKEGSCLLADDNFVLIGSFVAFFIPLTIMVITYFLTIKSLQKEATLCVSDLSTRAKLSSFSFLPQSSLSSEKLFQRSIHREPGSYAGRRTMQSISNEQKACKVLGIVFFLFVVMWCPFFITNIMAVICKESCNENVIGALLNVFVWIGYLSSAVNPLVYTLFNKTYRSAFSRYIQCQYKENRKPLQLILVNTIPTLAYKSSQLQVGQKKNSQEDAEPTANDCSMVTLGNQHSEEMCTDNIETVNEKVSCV
NPR2 activator: GC-B (human) receptor activation | activation, % at 10 µM | HEK293-GC-B cells, CNP EC30, cGMP TR-FRET; 0% at EC30 CNP, 100% saturating CNP | hit rate 0.11% among 370,000;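 active means activation at 10 µM reaching about 35% in either raw or pattern-adjusted values, limit read from the data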
NPR1 activator: GC-A (human) enzyme activation; AID 1671463; P16066; HEK293 GC-A cells, cGMP TR-FRET, EC30 ANP; 0% at EC30 ANP, 100% saturating ANP; activation, % at 10 µM; hit rate 0.14% among 370,000; in the data active means activation above about 40%
bovine MsrA act: activates bovine MsrA enzyme; purified bovine MsrA, absorbance read-out; activation, % at 10.6 µM; hit rate 0.3% among 360,000; in the data active means activation above about 7.5%;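 further: 0% = vehicle and 100% = reference activator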
MOR ag counter: activates human mu opioid receptor in HTR2A counterscreen; activation, % at 9.3 µM; hit rate 5.3% among 2,300; U2OS OPRM1 beta-arrestin PathHunter, luminescence; DMSO 0%, DAMGO 9.3 µM 100%; shares compounds with HTR2A ag; AID 624380;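 active means mean activation above the mean of DMSO-only wells plus 3 SD, cut at about 0.5% in these data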
HTR2A ag conf: confirmation of mouse HTR2A serotonin receptor agonists; hit rate 19% among 2,300; AID 624381; activation, % at 7.6 µM; CHO-K1 PathHunter beta-arrestin recruitment, luminescence; DMSO 0%, 30 µM serotonin 100%; shares compounds with HTR2A ag;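 active means mean activation across triplicates above the hit threshold derived in the original primary screen, cut at about 15% in these data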
Starred values were filed as active, the others as inactive.

Cc1ccc(C)c(CN2CCN(c3ncccn3)CC2)c1 was read as MsrA inh 1, HTR2A ag 17*, NPR2 activator 6, NPR1 activator 4, bovine MsrA act -4, MOR ag counter 0 and HTR2A ag conf 62*.
`COc1ccc(NC(=O)C2CCN(S(=O)(=O)c3cccc4cccnc34)CC2)cc1OC` gave MsrA inh 0, HTR2A ag 17*, NPR2 activator -2, NPR1 activator -1, bovine MsrA act 0, MOR ag counter 0 and HTR2A ag conf -3.
For Cc1[nH]nc2c1C(c1ccccc1)N(Cc1ccccc1)C2=O (stereo not given) the results were MsrA inh 0, NPR2 activator 0 and NPR1 activator 5.
O=C(COC(=O)C1CC(=O)N(Cc2ccccc2)C1)Nc1ccc2c(c1)OCO2 (stereo not given) was read as MsrA inh 0, HTR2A ag -7, NPR2 activator 1, NPR1 activator -1 and bovine MsrA act 0.
O=C1NC[C@@H](CCCCN2C[C@H](Cc3ccccc3)N(CCC3CCCCC3)C(=O)C2=O)N(Cc2ccccc2)C1=O was read as MsrA inh 0, HTR2A ag 15*, NPR2 activator -2, NPR1 activator 3, bovine MsrA act 0, MOR ag counter -1 and HTR2A ag conf -5.
Screening Nc1[nH]c2cc(Cl)ccc2c1C(=O)NCCc1ccc(Cl)cc1 returned NPR2 activator -6 and NPR1 activator -3.
Cc1noc(C)c1NC(=O)N(C)C[C@H]1Oc2ccc(NS(=O)(=O)c3c(C)noc3C)cc2C(=O)N([C@H](C)CO)C[C@@H]1C was read as MsrA inh 1, HTR2A ag 3, NPR2 activator 7, NPR1 activator -2 and bovine MsrA act -2.
For Cc1ccc2c(CN3CCN(c4ccc(Cl)c(Cl)c4)CC3)cc(=O)oc2c1 the results were MsrA inh -1, HTR2A ag 18*, NPR2 activator 5, NPR1 activator -2, bovine MsrA act -9, MOR ag counter 0 and HTR2A ag conf -4.
`Cc1ccccc1CC(=O)N1CCN(S(=O)(=O)c2cccs2)CC1` gave MsrA inh 0, HTR2A ag 16*, NPR2 activator 0, NPR1 activator 0, bovine MsrA act -1, MOR ag counter 0 and HTR2A ag conf -5.
Screening CC1(C)CC(=O)C/C(=N\NC(=S)NCc2ccccc2)C1 returned MsrA inh -1, HTR2A ag 17*, NPR2 activator -2, NPR1 activator -2, bovine MsrA act -3, MOR ag counter -1 and HTR2A ag conf -5.
CCOC(=O)C1=C(CC)Nc2ccccc2N/C1=N\S(=O)(=O)c1cccc(C(C)=O)c1 was read as MsrA inh 0, HTR2A ag 20*, NPR2 activator -1, NPR1 activator 0, bovine MsrA act -2, MOR ag counter 0 and HTR2A ag conf -3.
Screening COc1ccc(OC)c(S(=O)(=O)N(C)CC(=O)N2CCCCC2)c1 returned MsrA inh -1, HTR2A ag 16*, NPR2 activator -7, NPR1 activator 3, bovine MsrA act -7, MOR ag counter -1 and HTR2A ag conf -2.
CC1CCN(c2c(NCC3CCC(C(=O)NCCc4ccccc4)CC3)c(=O)c2=O)CC1 (stereo not given) was read as MsrA inh 2, HTR2A ag 2, NPR2 activator -5, NPR1 activator -1 and bovine MsrA act -5.
`Cc1ccc2nc(-c3ccc(NC(=O)CSc4nnc(-c5ccccc5)n4Cc4ccco4)cc3)sc2c1` gave NPR2 activator 4 and NPR1 activator 3.
Screening CCCCCCNC(=O)C1CSCCS(=O)(=O)N1Cc1ccccc1 (stereo not given) returned NPR2 activator 5 and NPR1 activator 2.
`COc1ccc(S(=O)(=O)Oc2ccc3ccccc3c2)cc1` gave MsrA inh 3, HTR2A ag 2, NPR2 activator -3, NPR1 activator 2 and bovine MsrA act -1.
Screening O=C1CC(N2CCN(c3ccc(Cl)c(Cl)c3)CC2)C(=O)N1 (stereo not given) returned MsrA inh 0, HTR2A ag 19*, NPR2 activator -4, NPR1 activator 0, bovine MsrA act -4, MOR ag counter 1.6* and HTR2A ag conf 18*.

Bioassay records (PubChem BioAssay)
